# Among all 96,000 compounds or so, about 1,200 (1.2%) were called active. Rule as the data show it: active = activation fold above about 2; inactive = the rest. This excerpt belongs to a sample that is enriched for actives.
# Biological target: Alkaline phosphatase, placental type (Homo sapiens) (UniProt P05187)
# Assay: PLAP enzyme activators, biochemical, luminescence, HTS (AID 696)
# Conditions: purified PLAP enzyme, luminescent substrate read-out; at 20 µM; hits give high values
# Chain of Alkaline phosphatase, placental type (Homo sapiens) (P05187 whole entry, looked up): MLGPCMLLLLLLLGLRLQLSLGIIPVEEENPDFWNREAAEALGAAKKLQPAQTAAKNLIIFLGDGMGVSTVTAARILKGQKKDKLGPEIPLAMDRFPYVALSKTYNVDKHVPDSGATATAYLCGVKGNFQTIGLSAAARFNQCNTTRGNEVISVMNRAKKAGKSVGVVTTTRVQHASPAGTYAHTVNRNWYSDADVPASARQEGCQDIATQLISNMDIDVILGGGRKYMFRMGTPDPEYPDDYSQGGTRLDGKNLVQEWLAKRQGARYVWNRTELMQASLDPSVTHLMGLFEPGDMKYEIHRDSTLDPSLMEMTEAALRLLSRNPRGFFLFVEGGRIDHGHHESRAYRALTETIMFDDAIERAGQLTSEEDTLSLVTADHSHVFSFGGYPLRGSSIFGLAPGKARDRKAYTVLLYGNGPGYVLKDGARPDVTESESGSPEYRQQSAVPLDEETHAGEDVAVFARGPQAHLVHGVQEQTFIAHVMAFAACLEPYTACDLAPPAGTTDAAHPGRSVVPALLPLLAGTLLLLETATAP
row,SMILES,activation fold
1,CCCN1CCN(CCCNC(=O)CN2C(=O)COc3ccccc32)CC1,1.2 (inactive)
2,CCCCNC(=O)C(=O)c1ccccc1NC(C)=O,0.9 (inactive)
3,CCOc1ccccc1NC(=O)Nc1cc(OC)ccc1OC,0.8 (inactive)
4,COc1ccccc1NC1=NC2(CCCC2)N=C(N)N1,0.8 (inactive)
5,Nc1nc(SCCOc2ccccc2)n[nH]1,2 (active)
6,CCNc1nc(N)nc(-c2cc(Cl)ccc2OC)n1,1 (inactive)
7,C=C(C)COc1ccc(-c2n[nH]c(C)c2-c2ccccc2OC)c(O)c1,1 (inactive)
8,O=C(Nc1nnc(SCc2ccccc2)s1)c1ccco1,1.1 (inactive)
9,CCOc1ccccc1N(CC(=O)NC1CCCCC1)C(=O)CCCC(=O)Nc1ccccn1,2 (active)
10,Cc1ccc2[nH]c(=O)c(CN(CCCN(C)C)C(=O)Nc3cccc(Cl)c3)cc2c1,1.5 (inactive)
11,CCC(C)(C)c1ccc(Oc2ccc(NC(=O)COC(=O)C3=COCCO3)cc2)cc1,2.9 (active)
12,COc1ccc(C(C)=O)cc1CN1C(=O)NC2(CCCCC2C)C1=O (configuration not stated),1 (inactive)
13,CCOC(=O)c1[nH]c2ccc(OC)cc2c1NC(=O)N1CCOCC1,1.1 (inactive)
14,CC(=O)c1sc(NC(=O)c2ccc(C)cc2)nc1C,1.2 (inactive)
15,COc1ccccc1-c1n[nH]c2c1[C@H](C)CC[C@H]2C(C)C,1.4 (inactive)
16,O=C(COC(=O)c1ccc(Oc2ccccc2)cc1)Nc1nnc(-c2ccccc2)o1,2 (active)
17,O=C(COc1ccccc1)Nc1nonc1NC(=O)COc1ccccc1,0.9 (inactive)
18,Cc1cccc(N2C(=O)SC(N(CC(=O)O)c3cccc(C)c3)C2=O)c1 (configuration not stated),2.2 (active)
19,COc1ccc(C2CC(=O)n3c(nc4ccccc43)S2)cc1OC (configuration not stated),1.1 (inactive)
20,COC(=O)c1ccc(NC(=O)c2ccco2)cc1,0.8 (inactive)
21,O=C(/C=C/NNC(=O)c1cccc(Br)c1)c1ccccc1,2 (active)
22,CCOc1ccccc1Oc1cn[nH]c1-c1ccc(OC)cc1O,2.8 (active)
23,O=C(O)c1cnn2c(C(F)(F)F)cc(-c3ccccc3)nc12,0.9 (inactive)
24,CCCCNc1ccc(C(=O)Nc2cccc(C)n2)cc1[N+](=O)[O-],0.9 (inactive)
25,COc1cccc(OCc2cc(/C=N/NC(=O)c3nc(Cl)c(Cl)c(N)c3Cl)ccc2OC)c1,1.5 (inactive)
26,O=C(c1cccnc1NCc1ccccc1)N1CCOCC1,0.9 (inactive)

row,SMILES,activation fold
1,Cc1ccc(S(=O)(=O)C(C#N)c2nc3ccccc3nc2N2CCCC2)cc1C (configuration not stated),1.4 (inactive)
2,C=CCN(C(=O)Cn1ncc2c1-c1cc(C)ccc1OC2)c1ccccc1,1.2 (inactive)
3,Cc1cccc(N(CC(=O)N2CCOCC2)S(C)(=O)=O)c1,0.8 (inactive)
4,CN(C)S(=O)(=O)c1ccc(NC(=O)COC(=O)c2n[nH]c3ccccc23)cc1,1 (inactive)
5,CCCC(=O)Nc1cc(OCC)c(NC(=O)NC2CCCCC2)cc1OCC,0.9 (inactive)
6,O=C(CN1C(=O)COc2ccccc21)Nc1ccc(F)cc1,2.5 (active)
7,COc1ccc([N+](=O)[O-])cc1N(CC(O)Cn1nnc2ccccc21)S(=O)(=O)c1ccc(C)cc1 (configuration not stated),1.4 (inactive)
8,Cc1cc(N2CCN(S(=O)(=O)c3ccc(C)c(C)c3)CC2)c2ccccc2n1,2.1 (active)
9,O=C(Nc1cccc2ccccc12)N1CCN(Cc2ccc3c(c2)OCO3)CC1,2.1 (active)
10,COCCn1c(C)cc(C2=NNC(=Nc3ccc(F)cc3)SC2)c1C,1.2 (inactive)
11,Cc1ccccc1C(OCC(O)CN1CCCCC1CCO)c1ccccc1 (configuration not stated),2.1 (active)
12,O=C(Nc1nnc(CCOCCOCCc2nnc(NC(=O)c3ccco3)s2)s1)c1ccco1,2 (active)
13,O=C(NCCN1C(=O)C2C3C=CC(C3)C2C1=O)Nc1ccccn1 (configuration not stated),1.1 (inactive)
14,Cc1c(C(=O)CN2CCOCC2)[nH]c2ccccc12,0.9 (inactive)
15,O=C1C(Cl)=C(N2CCOCC2)C(=O)N1c1ccccc1,1 (inactive)
16,N#C/C(=C(\O)CCl)c1nnc2n1CCCCC2,0.8 (inactive)
17,CCOC(=O)c1c(NC(=O)c2cccs2)sc(C)c1C,1.1 (inactive)
18,CCN1CCN(C(c2cccnc2)c2cc(Cl)c3cccnc3c2O)CC1 (configuration not stated),1.7 (inactive)
19,Cc1ccc(C)c(N2CCN(S(=O)(=O)c3ccc4c(c3)oc(=O)n4C)CC2)c1,1.4 (inactive)
20,CC1=NN(C(=O)Cc2ccc(C)cc2)C(O)(c2cccnc2)C1 (configuration not stated),2.4 (active)
21,CC(C)(O)C(=O)NN(C(=O)c1ccccc1)c1cccc(Br)c1,0.9 (inactive)
22,CCOC(=O)C1=NNC2(c3ccc(Cl)cc3)C(=O)N(c3cc(C)cc(C)c3)C(=O)C12 (configuration not stated),1.1 (inactive)
23,COc1ccc(C)cc1S(=O)(=O)NCCc1ccccc1,0.8 (inactive)
24,COc1ccc(Cl)cc1C(=O)NCc1cn(C)nc1C,1.1 (inactive)
25,COc1ccc(C(=O)NCCc2ccc(S(N)(=O)=O)cc2)cc1OC,1 (inactive)
26,Cc1cccc(NC(=O)CSc2nnc(-c3ccco3)o2)c1,2 (active)

row,SMILES,activation fold
1,COc1cccc(N2C(=O)CC(N3CCN(S(=O)(=O)c4ccccc4)CC3)C2=O)c1 (configuration not stated),1.4 (inactive)
2,CCOC(=O)c1nnn(-c2nonc2-n2cccc2)c1CN1CCC(C(=O)OCC)CC1,1.2 (inactive)
3,Cc1ccccc1NC(=O)c1ccccc1NS(=O)(=O)c1cccc2cccnc12,1.3 (inactive)
4,COc1ccc(CCNc2ncnc3nc[nH]c23)cc1OC,1.8 (inactive)
5,CCc1c(C)nc2cc(C)[nH]n2c1=O,0.9 (inactive)
6,O=P(O)(CP(=O)(c1ccccc1)c1ccccc1)c1ccccc1O,1 (inactive)
7,O=C1C=C(c2ccc(Cl)cc2)C(=O)N1Nc1ccccc1,0.9 (inactive)
8,CCOc1ccc(C(=O)NC(C(=O)NCc2ccccn2)C(C)C)cc1 (configuration not stated),0.9 (inactive)
9,O=C(CSc1nnc(-c2ccco2)o1)NCC(=O)c1ccccc1,1.2 (inactive)
10,Cc1ccc(SC(=O)COc2ccc(C)c(C)c2)cc1,1 (inactive)
11,Cc1cccc(N2CCN(S(=O)(=O)c3ccc4[nH]c(=O)c(=O)[nH]c4c3)CC2C)c1 (configuration not stated),2.2 (active)
12,N/C(=N\OC(=O)CCc1ccccc1)c1ccc(Cl)cc1,0.9 (inactive)
13,COc1ccc(OCC(=O)NNC(=O)c2ccc(-c3ccccc3)cc2)cc1,1.5 (inactive)
14,O=C(Nc1ccc(-n2ccnc2P(=O)(O)c2ccccc2)cc1)c1ccccc1Br,2.1 (active)
15,COCCCn1c(SCc2cccc(OC)c2)nc2cc(OC)c(OC)cc2c1=N,1.5 (inactive)
16,Cc1nnc(NC(=O)CCCOc2ccccc2)s1,1 (inactive)
17,CCN(CC)C(=O)CSC1c2ccccc2C(=O)N1c1ccccc1 (configuration not stated),1.1 (inactive)
18,CC(=O)c1ccc(OCCN2CCOCC2)cc1,0.9 (inactive)
19,COc1ccccc1CCNC(=O)c1cnccn1,1.2 (inactive)
20,O=C(CN1C(=O)C2C3C=CC(C3)C2C1=O)Nc1nc(-c2ccccn2)cs1 (configuration not stated),2.3 (active)
21,Cc1nonc1NC(=O)c1ccccc1Br,1.2 (inactive)
22,Cc1ccc(C(C(=O)NC2CCCC2)N(Cc2ccco2)C(=O)CCC(=O)Nc2ccccn2)cc1 (configuration not stated),1.7 (inactive)
23,COc1ccc(COC(=O)c2n[nH]c3ccccc23)cc1F,1.4 (inactive)
24,NC(=O)C1(N2CCCCC2)CCN(C(=S)Nc2ccc(Cl)cc2)CC1,0.9 (inactive)
25,Cc1cc(C)nc(SC(C)C(=O)N/N=C/c2cccs2)n1 (configuration not stated),0.9 (inactive)
26,CN1/C(=c2/s/c(=C3/C(=O)N(c4ccccc4)NC3=Nc3ccccc3)n(C)c2=O)C(C)(C)c2ccccc21,0.7 (inactive)

row,SMILES,activation fold
1,COC(=O)c1ccccc1NC(=O)CN(Cc1ccc(Cl)cc1)S(C)(=O)=O,1.5 (inactive)
2,O=C(OCN1C(=O)c2ccccc2C1=O)/C(=C\c1ccco1)NC(=O)c1ccccc1,1.1 (inactive)
3,CC(C)CNC(=S)NNC(=O)c1ccccc1OC(F)F,1.6 (inactive)
4,COc1cc2c(cc1OC)C(C(=O)NCc1ccco1)C1c3ccccc3CCN1C2=O (configuration not stated),1.2 (inactive)
5,Nc1nc(SCc2ccccc2Cl)n[nH]1,1.5 (inactive)
6,O=C(NCCCCCCCCCNC(=O)C(F)(F)F)C(F)(F)F,0.9 (inactive)
7,CONC(=O)c1cc(OCC(F)(F)F)ccc1OCC(F)(F)F,1 (inactive)
8,Cc1ccc(-n2nc(N)c3c(=O)oc(N(C)C)nc32)cc1,1.1 (inactive)
9,O=C(CCOc1ccccc1)NCc1ccccc1,0.8 (inactive)
10,CC(C)(C)c1ccc(C(=O)CSc2ncn[nH]2)cc1,1.5 (inactive)
11,Cc1ccc(NC(=O)N2CCC(O)(c3cccnc3)CC2)cc1,0.9 (inactive)
12,Cc1nn(C)cc1C(=O)NNC(=S)Nc1ccc(Cl)cc1,2.2 (active)
13,O=C(COc1ccc(Br)cc1F)NC1CCN(Cc2ccccc2)CC1,1.7 (inactive)
14,O=C(Nc1ccccc1)c1cccnc1Nc1ccccc1,0.8 (inactive)
15,CN(C(=O)CSc1nnc(N)s1)c1c(N)n(Cc2ccccc2)c(=O)[nH]c1=O,1.1 (inactive)
16,CN(Cc1nc2ccccc2c(=O)[nH]1)Cc1cc(=O)oc2ccc3ccccc3c12,1.6 (inactive)
17,COc1cc(OC)c(C(=O)NC2CCCCCC2)cc1OC,1.7 (inactive)
18,CC/C(C)=N/Nc1nc2sc3c(c2c(=O)[nH]1)CC(C)(C)OC3,1.1 (inactive)
19,COc1ccccc1NC1=NC(c2ccc(Cl)cc2)N=C(N)N1 (configuration not stated),2.2 (active)
20,Cc1[nH]n(-c2cccc(Cl)c2)c(=O)c1-c1ccc(Cl)cc1,1 (inactive)
21,Cc1ccc(/C=N\n2c(-c3ccccc3)n[nH]c2=S)s1,1.3 (inactive)
22,c1ccc2c(c1)OCC(CNc1ncnc3nc[nH]c13)O2 (configuration not stated),1.6 (inactive)
23,O=C(CCCC(=O)N(CC(=O)NC1CCCC1)Cc1ccccc1Cl)Nc1ccccn1,2 (active)
24,COc1cccc2c1OCC1COc3c(c(=O)n(C)c(=O)n3C)C21 (configuration not stated),1 (inactive)
